Laboratory results taken from PubChem BioAssay (Tox21).
Results filed as inconclusive are left out. Unmarked numbers belong to inactive results. The source made the active and inactive calls. The call rests on the fitted dose curve; in most records, active means well fitted activation curve with a large enough effect in the repeat runs; inconclusive means weak or mixed curves; inactive means flat fitted curve, though single readings scatter.

assay: A CellTox Green Cytotoxicity Assay to monitor cytotoxicity in HepG2 cells - 40 hour (AID 1224879); conditions: CellTox Green fluorescence; series mostly up to 76.8 µM; cytotoxicity increase: at the top concentration; further: nearly all actives have a fitted effect of over 40% in size
Description: National Center for Advancing Translational Sciences [NCATS]
NIH Chemical Genomics Center [NCGC]
U.S. Environmental Protection Agency [EPA]
National Institutes of Environmental Health Sciences [NIEHS]
National Toxicology Program [NTP]
Cell-based models are critical for drug discovery. Determining the natural cytotoxic effects resulting from test compounds is an essential research activity. A CellTox Green Cytotoxicity Assay to monitor cytotoxicity in real time of continues cell culture during 40 hours of the compound treatment was used to screen Tox21 10K library compounds in HepG2 cells. CellTox Green Cytotoxicity Assay is a nonlytic, homogeneous, biofluorescent method to measure cytotoxicity in cell culture after experimental manipulation. The assay system uses a proprietary asymmetric cyanine dye that is excluded from viable cells but preferentially stains the dead cell's DNA. […] Viable cells produce no appreciable increases in fluorescence. Therefore, the fluorescence signal produced by the binding interaction with dead cell DNA is proportional to cytotoxicity.
The mixture of HepG2 cell suspension and reagents were dispensed at 600cells/6 ul/well in 1536-well tissue culture treated black solid bottom plates using a Multidrop dispenser. After the assay plates were incubated at a 37 C/5% CO2 incubator for 5 hours, 23 nL of compounds dissolved in DMSO, positive and negative controls was transferred to the assay plate by a pintool work station. The plates were incubated at 37 C for 40 hours. The fluorescence intensity were measured at 0h, 8h, 16h, 24h, 32h and 40h time points using ViewLux plate reader during compound treatment.
On the % scale 0 is the no-effect control and ±100 the full control effect; potency means the concentration at half of the fitted maximal effect.

Compound | cytotoxicity increase | Potency
CCc1cccc(CC)c1 | -5.52% | –
C=CC(=O)O[C@H]1C[C@@H]2CC[C@@]1(C)C2(C)C | 2.55% | –
C1=CCCC1 | -14.2% | –
Cc1ccc(N=Nc2c(O)ccc3ccccc23)c(C)c1 | 0.612% [at 35.3 µM] | –
Oc1ccc(Cl)cc1C1CCCC1 | – | 54.9 µM (active)
N#CCCOCCC#N | -12% | –
CCn1c2ccccc2c2ccccc21 | -15.2% | –
CCCCCN=C(N)N/N=C/c1c[nH]c2ccc(OC)cc12 | – | 5.35 µM (active)
CN(C)CCOc1ccc(/C(=C(/CCCl)c2ccccc2)c2ccccc2)cc1 | – | 32.5 µM (active)
CC1(C)[C@H](C(=O)OCc2cccc(Oc3ccccc3)c2)[C@@H]1C=C(Cl)Cl | 17.9% | –
CC1CCC(C(C)(C)O)CC1 (stereo not given) | -8.27% | –
COc1cc(OC)nc(NC(=O)NS(=O)(=O)Nc2ccccc2C(=O)N(C)C)n1 | 3.97% | –
O=c1[nH]cccc1O | -2.09% | –
C=CCc1cc(S(=O)(=O)c2ccc(O)c(CC=C)c2)ccc1O | 20.6% | –
Nc1ccc(F)c([N+](=O)[O-])c1 | -23.2% | –
C/C(=C\c1ccc(C(=O)O)cc1)c1ccc2c(c1)C(C)(C)CCC2(C)C | 22.1% [at 35.3 µM] | –
NC(=O)C1CO1 (stereo not given) | 3.16% | –
O=C(CCN1CCC(c2ccccc2)C1)c1ccc2c(c1)OCCO2 (stereo not given) | – | 26.8 µM (active)
CC1=C(/C=C/C(C)=C/C=C/C(C)=C\C(=O)O)C(C)(C)CCC1 | – | 55.1 µM (active)
Clc1nc(C(Cl)(Cl)Cl)c(Cl)c(Cl)c1Cl | – | 43.6 µM (active)

Compound | cytotoxicity increase | Potency
CC(C=O)c1ccccc1 (stereo not given) | -2.28% | –
NC(=O)c1ccccc1Cl | -10.9% | –
O=C1OC(=O)c2cc(-c3ccc4c(c3)C(=O)OC4=O)ccc21 | 1.24% | –
Cc1ccc(S(=O)(=O)C(I)I)cc1 | – | 24.5 µM (active)
O=C(Nc1ccccc1)c1cc(Cl)ccc1O | – | 49 µM (active)
C1CCSC1 | 1.43% | –
CCC(C)(C)c1ccc(CC(C)CN2C[C@@H](C)O[C@@H](C)C2)cc1 (stereo not given in full) | – | 23.9 µM (active)
Brc1cc(Br)cc(Br)c1 | 9.4% | –
Clc1ccc2c(Cl)ccnc2c1 | 3.68% | –
CCN(CCC#N)c1ccc(N=Nc2ccc([N+](=O)[O-])cc2)cc1 | -15.7% | –
c1ccc(C[P+](c2ccccc2)(c2ccccc2)c2ccccc2)cc1 | – | 19.5 µM (active)
CCOC(=O)[C@H](O)[C@@H](O)C(=O)OCC | 3.35% | –
Oc1cccc2c(O)cccc12 | -11.5% | –
N#Cc1ccc(C/C(=N/NC(=O)Nc2ccc(OC(F)(F)F)cc2)c2cccc(C(F)(F)F)c2)cc1 | 2.67% | –
Nc1cccnc1N | 1.56% | –
c1ccc2cc3c4ccccc4c4ccccc4c3cc2c1 | – | 13.9 µM (active)
CCCCCCCCc1ccc(Nc2ccc(CCCCCCCC)cc2)cc1 | -6.46% [at 35.3 µM] | –
Cc1cc(F)ccc1-c1cc(N2CC[C@@H](O)[C@H]2CO)ncc1N(C)C(=O)C(C)(C)c1cc(C(F)(F)F)cc(C(F)(F)F)c1 | – | 43 µM (active)
c1ccc(-c2nc3ccccc3[nH]2)cc1 | -17.9% | –
NCc1ccco1 | -3.51% | –
